Experimental data taken from PubChem BioAssay AID624296 (National Center for Advancing Translational Sciences (NCATS), 2012).
Hit rate of the full screen: of about 350,000 compounds, about 9,900 (2.8%) were called active. Where a call stands in place of a potency, no number is given. About 15% were inconclusive and are not listed. Calls follow the shape of the dose curve; as a rule, active = well fitted activation curve with a large enough effect; inconclusive = small, poorly fitted or top-dose-only effect; inactive = no such curve, though single readings can be large or run the other way. The full list was thinned out, with actives kept by preference.

Assay: A quantitative high throughput screen for small molecules that induce DNA re-replication in MCF 10a normal breast cells. Also: nearly all actives have a fitted effect of over 50% in size.
Details: MCF 10A DNA re-replication, Hoechst nuclear intensity, 48 h; series mostly up to 46.1 µM
Potency is read from the fitted curve at half-maximal effect.

| SMILES | Potency |
| --- | --- |
| COc1cc(OC)cc(C(=O)NCC(=O)OCC(=O)NC(C)CCc2ccccc2)c1 (stereo not drawn) | inactive |
| CC(C)(C)NS(=O)(=O)NC(=O)C1=C(N2CCCC2)COC1=O | inactive |
| COc1ccc(C(=O)Nc2ccc(C3(C#N)CCCC3)cc2)cc1OC | 20.6 µM (active) |
| COc1cc(C)ccc1OCC(=O)OCC(=O)c1ccc[nH]1 | inactive |
| COC(=O)c1cc2c(N)c(C(=O)c3ccc(Cl)cc3)sc2nc1C(OC)OC | 20.6 µM (active) |
| COc1ccc(C(=O)Nc2ccccc2C(=O)NCc2ccco2)cc1 | inactive |
| COc1ccc2nc(N3CCCC(O)C3)c(C#N)cc2c1 (stereo not drawn) | inactive |
| O=C(c1c(F)cccc1Cl)N1CCN(S(=O)(=O)c2ccc3c(c2)OCCCO3)CC1 | inactive |
| COc1ccccc1-c1nnc(-c2ccc(F)cc2)o1 | inactive |
| CC[C@]1(C(=O)OC)[C@H]2C(=O)N(C)C(=O)[C@H]2[C@H]2CN(C)C(=NCc3ccccc3)N21 | inactive |
| FC(F)(F)c1cc(-c2cccs2)nc(NCc2ccco2)n1 | inactive |
| COc1cccc(NC(=O)CN(C)C(=O)CSC(=S)N2CCCC2)c1 | inactive |
| Cc1nnnn1/C(=C\c1ccccc1)C(=O)OCC(=O)N1CC2(C)CC1CC(C)(C)C2 (stereo not drawn) | 16.4 µM (active) |
| O=C1C=C(c2cc(C(F)(F)F)cc(C(F)(F)F)c2)C[C@@H](c2ccc3c(c2)OCO3)C1 | inactive |
| COc1cccc(C(=O)Nc2ccc(NC(=O)c3ccco3)cn2)c1 | inactive |
| O=C(Nc1cc(C(F)(F)F)ccc1Cl)C(=O)N1CCCCC1 | inactive |
| O=C(O)c1cccc(S(=O)(=O)N2CC=C(c3ccccc3)CC2)c1 | inactive |
| Cc1nc(-c2ccccc2)sc1C(=O)/C=C/N(C)C | inactive |
| Cc1cc(C)cc(NC(=O)CN2C(=O)c3ccccc3C2=O)c1 | inactive |
| O=C(Cc1cccc2ccccc12)Nc1ccc2oc(-c3ccccc3)nc2c1 | inactive |
| CC(=O)c1c(N2CCOCC2)nc(=S)n(-c2cc(C)ccc2C)c1C | 1.3 µM (active) |

| SMILES | Potency |
| --- | --- |
| CCC1(C)Cc2c(sc3nc(SC)[nH]c(=O)c23)CO1 (stereo not drawn) | inactive |
| O=C(O)CCC(=O)N(Cc1ccccc1)Cc1ccccc1 | 0.731 µM (active) |
| C/C(=N\NC(=O)c1cc(-c2ccc(O)cc2)nc2ccccc12)c1cccnc1 | inactive |
| CCOc1ncccc1C(=O)Nc1ccc2c(c1)OCCO2 | inactive |
| O=C(COC(=O)c1ccccc1O)NCc1ccco1 | inactive |
| COc1ccc(NC(=O)CN(C)CC(=O)Nc2cccc(C(F)(F)F)c2)cc1 | inactive |
| O=C(Nc1ccc(CN2CCOCC2)cc1)c1cc(Cl)ccc1Cl | inactive |
| Cc1ccc(NC(=O)c2cc3ccccc3o2)cc1 | inactive |
| COc1ccc(C(=O)OC(C)C(=O)NC2CCCC2)cc1S(=O)(=O)N1CCOCC1 (stereo not drawn) | inactive |
| Fc1ccccc1COc1cccc2cccnc12 | inactive |
| COc1cc(N)c(Cl)cc1C(=O)OCC(=O)c1ccc2c(c1)NC(=O)CO2 | inactive |
| Cc1ccc(-c2noc(-c3ccccc3C(=O)NCC3CCCO3)n2)cc1 (stereo not drawn) | inactive |
| CCCCOC(=O)Cn1c(=N)n(CCN(CC)CC)c2ccccc21 | inactive |
| CC(C)(C)c1ccc(/C=C/C(=O)NC2CCS(=O)(=O)C2)cc1 (stereo not drawn) | 0.92 µM (active) |
| CN(C(=O)c1cccc(NC(=O)Cc2ccc(NC(=O)C3CCCN(C(=O)C4CCCC4)C3)cc2)c1)C1CCC1 (stereo not drawn) | inactive |
| C#CCOCCOCCOCCNc1nc(N2CCN(C(=O)[C@H](CO)n3cc([C@@H](N)C(C)C)nn3)CC2)nc(N2CCN(C(=O)[C@H](CCC(=O)O)n3cc([C@@H](N)[C@H](C)CC)nn3)CC2)n1 | inactive |
| Cc1cc(C(=O)NC2CC(C)(C)Cc3c2cnn3-c2ccccc2)n[nH]1 (stereo not drawn) | inactive |
| COc1ccc(C2(C#N)CCC(C(=O)O)CC2)cc1OC1CCCC1 (stereo not drawn) | inactive |
| Cc1cc(N2CCN(S(=O)(=O)c3ccc(C)c(C)c3)CC2)c2ccccc2n1 | 10.3 µM (active) |
| COc1ccccc1C(=O)OCC(=O)Nc1cccc(S(=O)(=O)NC2=NCCCCC2)c1 | 18.4 µM (active) |
| Cc1ccc(SC(CC(=O)c2ccc(C(C)(C)C)cc2)C(=O)O)cc1 (stereo not drawn) | 7.31 µM (active) |

| SMILES | Potency |
| --- | --- |
| CCCc1cc(=O)oc2cc(OCC(=O)Nc3ccc(CN4CCOCC4)cc3)c(Cl)cc12 | inactive |
| COc1ccc(-c2cc(-c3ccc(N)cc3)nc(N)c2C#N)cc1OC | 23.1 µM (active) |
| CCC(C)C(N=C1NS(=O)(=O)c2ccccc21)C(=O)N1CCC(C)CC1 (stereo not drawn) | inactive |
| CCOC(=O)c1[nH]c2c(c1-c1ccccc1)C(=O)CC(c1ccc(Cl)cc1)C2 (stereo not drawn) | inactive |
| COc1cc(C(=O)NCC(=O)N2CC=C(c3ccccc3)CC2)cc(OC)c1OC | inactive |
| Cc1ccccc1Nc1nc(N)nc(COC(=O)CCC(=O)c2ccc(F)cc2)n1 | inactive |
| O=C(Nc1ccccc1N1CCOCC1)c1ccncc1 | inactive |
| Cc1ccc(Cn2c(=N)c(S(=O)(=O)c3ccc(C)cc3)cc3c(=O)n4ccccc4nc32)cc1 | 5.8 µM (active) |
| CCc1c(Nc2ccccc2C)nc(N)[nH]c1=O | inactive |
| OCc1nc(CO)n(Cc2ccccc2)n1 | inactive |
| CN1C(c2ccc(F)cc2)=CS/C1=C(/C#N)c1nnc2n1-c1ccccc1SC2 | inactive |
| CC1(C(=O)OCC(=O)Nc2ncc(Cl)cc2Cl)CC1(Cl)Cl (stereo not drawn) | inactive |
| CC(=O)NCC(=O)NC1CCCc2c1cnn2-c1ccccc1F (stereo not drawn) | inactive |
| COc1ccccc1C1=CC(=O)CCC1 | inactive |
| O=c1c2cc(Br)ccc2nc(-c2cccc(Cl)c2)n1O | 2.91 µM (active) |
| Cc1cccc(NC(=O)c2sc(-c3ccccc3)nc2-c2ccc([N+](=O)[O-])cc2)c1 | inactive |
| Cc1ccc(Nc2c(O)nc[nH]c2=O)cc1C | inactive |
| Nn1c(SCC(=O)NC2CCCc3ccccc32)nnc1C1CC1 (stereo not drawn) | inactive |
| CNS(=O)(=O)c1cccc(C(=O)OCCCC(=O)c2ccccc2)c1 | inactive |
| Cc1cccc(NC(=S)N2CCC(c3nc4ccccc4s3)CC2)c1 | inactive |
| CC(C)(C)OC(=O)C[C@@H]1C/C=C\C[C@H](CC(=O)N[C@@H](CO)Cc2ccccc2)C(=O)N[C@H](Cc2ccccc2)COC1=O | inactive |
